Data taken from the supplement of paper PMC10981050.
Values joined by “and” are separate entries in the source; they are usually repeats but may differ in a detail not shown here. Equal values may be shown once. Where a name gives a salt, the structure may show the parent alone.

Key:
Assay in all cases: cell viability relative to vehicle control; higher = less cytotoxic
Details in all cases: 10 µM
K562 = tested on: K562
Method in brief: (§1)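 Mutant clones made by CRISPR editing and their isogenic wild-type counterparts, from four leukaemia lines, were exposed to a single 10 µM dose of each library compound for 48 h. The supernatant was then removed and CellTiter-Glo luminescence was read. Viability was reported as percent of the on-plate vehicle control.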

MARIMO = tested on: MARIMO
Method in brief: as §1

MOLM14 = tested on: MOLM14
Method in brief: as §1

OCI-AML2 = tested on: OCI-AML2
Method in brief: as §1

| SMILES | cell viability (K562; SRSF2 genotype: SRSF2 P95H/wt) | cell viability (K562; SRSF2 genotype: SRSF2 wt/wt) | cell viability (MARIMO; SRSF2 genotype: SRSF2 P95H/wt) | cell viability (MARIMO; SRSF2 genotype: SRSF2 wt/wt) | cell viability (MOLM14; SRSF2 genotype: SRSF2 P95H/wt) | cell viability (MOLM14; SRSF2 genotype: SRSF2 wt/wt) | cell viability (OCI-AML2; SRSF2 genotype: P95H/wt) | cell viability (OCI-AML2; SRSF2 genotype: wt/wt) |
| --- | --- | --- | --- | --- | --- | --- | --- | --- |
| Cn1c(CCCC(=O)O)nc2cc(N(CCCl)CCCl)ccc21 [Bendamustine HCL] | 97.2% and 96.8% | 96.3% | 94.5% | 104% | 86.3% | 97.8% | 66.5% | 83% |
| O=C(C[S+]([O-])C(c1ccccc1)c1ccccc1)NO (stereo not given) [Adrafinil] | 95.6% and 94.3% | 103% | 92.9% | 96.4% | 95.3% | 102% | 91.8% | 110% |
| CC(C)=CCCC(C)(O)C1CCC2(C)C1C(O)CC1C3(C)CCC(OC4OC(CO)C(O)C(O)C4O)C(C)(C)C3CCC12C [(20R)Ginsenoside Rh2] | 90.5% and 92.8% | 96% | 101% | 102% | 102% | 96% | 98.5% | 106% |
| Cc1cc(SCc2sc(-c3ccc(C(F)(F)F)c(F)c3)nc2C)ccc1OCC(=O)O | 100% and 101% | 105% | 106% | 112% | 99.7% | 103% | 95.9% | 101% |
| CC[C@H]1[C@@H]2C[C@H]3[C@@H]4N(C)c5ccccc5[C@]45C[C@@H]([C@@H]2[C@H]5O)N3[C@@H]1O [Ajmaline] | 95.7% and 94% | 98.5% | 90.6% | 96.2% | 94.6% | 98.4% | 93.9% | 97.9% |
| C[C@]12CC[C@H](O)C[C@@]1(O)CC[C@@H]1[C@@H]2CC[C@]2(C)[C@@H](C3=CC(=O)OC3)CC[C@]12O [Periplogenin] | 8.32% and 13% | 12.9% | 14.3% | 11.9% | 7.26% | 1.77% | 4.72% | 8.91% |
| CNC(C)Cc1ccccc1OC (stereo not given) [Methoxyphenamine Hydrochloride] | 98% and 100% | 106% | 100% | 104% | 106% | 102% | 107% | 101% |
| Cc1sc2c(c1C)C(c1ccc(Cl)cc1)=NC(CC(N)=O)c1nnc(C)n1-2 (stereo not given) | 65.2% and 63.5% | 69.8% | 30% | 36.7% | 20.1% | 20.3% | 15.3% | 29.4% |
| CC(C)C(Br)C(=O)NC(N)=O (stereo not given) [Bromisoval] | 99.8% and 99.2% | 94.8% | 95.8% | 108% | 92% | 104% | 93.2% | 95% |
| C[C@@H]1CC[C@H]2[C@@H](C)C(=O)O[C@@H]3O[C@@]4(C)CC[C@@H]1[C@]32OO4 [Artemisinin] | 83% and 79.2% | 78.7% | 74.8% | 93.3% | 85.8% | 87.3% | 84.6% | 98.2% |
| CC(C)OC(=O)[C@H](C)N[P@](=O)(CO[C@H](C)Cn1cnc2c(N)ncnc21)Oc1ccccc1 [Tenofovir Alafenamide (GS-7340)] | 100% and 106% | 97.3% | 93.8% | 91.2% | 87% | 90.6% | 31.5% | 53.6% |
| C=C1CC[C@H]2[C@@H](C=C(C)C(=O)[C@@]3(O)C[C@H](C)[C@H](O)[C@@H]3[C@H]1O)C2(C)C [Lathyrol] | 94.9% and 95.9% | 96.9% | 92.5% | 102% | 97.1% | 96.8% | 105% | 99% |
| CCc1c2c(nc3ccccc13)-c1cc3c(c(=O)n1C2)COC(=O)[C@]3(O)CC [7-Ethylcamptothecin] | 7.64% and 19.6% | 10.4% | 5.75% | 3.52% | 0.48% | 0.48% | 0.36% | 0.82% |
| CC(O)(CS(=O)(=O)c1ccc(F)cc1)C(=O)Nc1ccc(C#N)c(C(F)(F)F)c1 (stereo not given) [Bicalutamide (Casodex)] | 95.5% and 101% | 106% | 95.4% | 102% | 98.7% | 98.8% | 93.8% | 91.8% |
| CCCC[N+]1(C)[C@@H]2CC(OC(=O)[C@H](CO)c3ccccc3)C[C@H]1[C@@H]1O[C@@H]12 (stereo not given in full) [Butylscopolamine bromide (Scopolamine butylb] | 108% and 95.5% | 97.8% | 102% | 110% | 97.5% | 103% | 94.3% | 105% |
| NCCc1ccccc1 [2-Phenylethylamine hydrochloride] | 105% and 104% | 104% | 103% | 105% | 104% | 106% | 112% | 117% |
| Nc1ncnc2c1ccn2[C@@H]1O[C@H]([C@H](O)c2ccccc2)[C@@H](O)[C@H]1O | 89.1% and 85% | 79.6% | 83.5% | 95.3% | 77.1% | 89.3% | 79% | 88% |
| CN(C)[C@@H]1C(=O)C(C(N)=O)=C(O)[C@@]2(O)C(=O)C3=C(O)c4c(O)cccc4[C@@](C)(O)[C@H]3[C@H](O)[C@@H]12 [Oxytetracycline (Terramycin)] | 86.7% and 82.8% | 85.9% | 90.8% | 87.4% | 87.5% | 88.3% | 84.5% | 90% |
| COc1cc([C@@H]2c3cc4c(cc3[C@H](O)[C@H]3COC(=O)[C@H]23)OCO4)cc(OC)c1O [4'-Demethylpodophyllotoxin] | 15.8% and 34.9% | 35.7% | 8.03% | 7.56% | 0.85% | 0.99% | 1.45% | 3.83% |
| C[C@H]1CCCC(=O)CCC/C=C/c2cc(O)cc(O)c2C(=O)O1 [Zearalenone] | 101% and 93.8% | 99.5% | 82.7% | 88.8% | 79.2% | 99% | 88.7% | 97.7% |
